Source: PubChem (Buhrlage Lab, Dana-Farber Cancer Institute and Novartis Institutes for BioMedical Research (Cambridge, Mass))
USP28 block: inhibitors of human USP28 deubiquitinase. purified USP28, Ub-rhodamine cleavage fluorescence, 30 min. inhibition, % at 25 µM. 47,000 tested, 3% active
OTUD3 inh: inhibitors of human OTUD3 deubiquitinase. purified OTUD3, Ub-rhodamine fluorescence, 2 h. 47,000 tested, 0.7% active. AID 1645858, 2021. inhibition, % at 25 µM. OTU domain-containing protein 3 (Homo sapiens), Q5T2D3
USP30 inh: inhibitors of human USP30 deubiquitinase; 47,000 tested, 5.3% active; AID 1645860, 2021; purified USP30, Ub-rhodamine cleavage fluorescence; inhibition, % at 25 µM
USP17 block: inhibitors of human USP17 deubiquitinase; Ubiquitin carboxyl-terminal hydrolase 17-like protein 5 (Homo sapiens), A8MUK1; purified USP17, Ub-rhodamine cleavage fluorescence, 3 h; inhibition, % at 50 µM; 47,000 tested, 6.5% active
Target sequence (A8MUK1 whole entry, looked up): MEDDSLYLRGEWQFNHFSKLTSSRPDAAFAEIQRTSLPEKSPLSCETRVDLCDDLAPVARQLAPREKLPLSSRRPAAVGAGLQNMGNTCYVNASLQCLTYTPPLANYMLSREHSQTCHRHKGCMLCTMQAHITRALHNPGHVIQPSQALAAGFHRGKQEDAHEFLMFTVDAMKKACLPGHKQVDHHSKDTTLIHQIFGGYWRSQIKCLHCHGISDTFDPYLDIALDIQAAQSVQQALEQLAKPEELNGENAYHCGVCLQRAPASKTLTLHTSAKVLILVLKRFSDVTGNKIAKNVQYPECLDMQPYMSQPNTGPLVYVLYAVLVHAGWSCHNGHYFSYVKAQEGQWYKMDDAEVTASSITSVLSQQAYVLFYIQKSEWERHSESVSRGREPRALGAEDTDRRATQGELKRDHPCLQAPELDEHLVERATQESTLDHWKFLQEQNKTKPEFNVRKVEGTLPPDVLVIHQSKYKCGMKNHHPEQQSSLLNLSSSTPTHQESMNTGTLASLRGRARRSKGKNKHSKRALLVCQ
Of the large screens only hits and unclear results are named; the others gave an inactive call. The list is not random: actives were taken first. Their share in the collection is about 11%. Rule as the data show it: active = inhibition above about 30%; inactive = the rest.

O=C(Nc1ccccc1F)c1cncc(NS(=O)(=O)c2ccccc2)c1	none
Cc1ccc(S(=O)(=O)NCCn2ccc3ccccc32)cc1	none
COc1ccccc1NS(=O)(=O)c1cccc(NC(=O)CCc2nc3ccccc3s2)c1	USP17 block 61
Cc1sc(NC(=O)c2cnc3ccccc3n2)nc1-c1ccc(F)c(F)c1	none
O=C(Cc1ccc2c(c1)OCCO2)Nc1ccc(F)cc1F	none (no result: USP28 block, USP30 inh)
Cn1c(=O)c2c(SCC(=O)NCc3ccc4c(c3)OCO4)nc(-c3ccc([N+](=O)[O-])cc3)nc2n(C)c1=O	USP30 inh 30.7
Cc1onc(-c2ccccc2)c1CNC(=O)C1CCN(c2nccc(C(F)(F)F)n2)CC1	USP17 block 76 (no result: USP28 block, USP30 inh)
CC(C)COc1ccc(C(=O)Oc2ccc(-n3cnnn3)cc2)cc1	none
COc1cccc(C2=NC(C(F)(F)F)(C(F)(F)F)C(C#N)=C(C)N2)c1	none
N#Cc1cccc(S(=O)(=O)c2c[nH]c3cc(Cl)ccc3c2=O)c1	USP17 block 46.1
CCN(C(=O)c1nc(N2CCSCC2)c2cnn(C)c2n1)c1ccccc1	none
O=C(c1cnn2cccnc12)N1CCC(c2ccn3nccc3n2)CC1	USP30 inh 33
CC1CCN(c2cc(-n3cnc(C(=O)N4CCCC(C)C4)c3)ncn2)CC1 (stereo not drawn)	USP28 block 62
Cc1nn(-c2ccc(F)cc2)cc1-c1noc(C(=O)NCc2ccco2)n1	none
O=C(CSc1nc2ccccc2o1)N1CCCc2ccccc21	none
COc1ccc(CC(=O)Nc2cc(=O)[nH]c3nc(-c4ccco4)nn23)cc1	USP17 block 33.9
CC(C)(C)c1ccccc1NC(=O)N1CCNC(=O)C1CC(=O)Nc1ccc(F)cc1 (stereo not drawn)	none
COc1ccc(-c2nnc(N3CCC(C(=O)NC4CCCC4)CC3)o2)cc1	USP30 inh 80.0, USP17 block 74.7
CCc1cc(C(=O)c2ccc(OC)cc2)c(NC(=O)CSc2nnc(-c3cccs3)n2C)s1	USP17 block 61.3 (no result: USP28 block, USP30 inh)
N#Cc1cccc(NC(=O)N2CCC(CCOc3ccccc3)CC2)c1	USP30 inh 33
CCOc1ccc(C(=O)N2CCC(c3nc(C)ncc3-c3cc(C)no3)CC2)o1	USP30 inh 36
COc1ccc([C@H]2C[C@@H](O)[C@@H](O)[C@@H]2NC(=O)c2cc(C)on2)cc1	USP30 inh 35
Cc1nc2nc(NCc3cccc([N+](=O)[O-])c3)[nH]n2c(=O)c1Cc1ccccc1	none
CO[C@H]1CCC(O[C@@]2(C)C(CC3C[C@@H](OC)[C@@H](C)[C@]4(O3)O[C@@](C)(C3CCC(C5CCC(C6O[C@](C)(O)[C@H](C)C[C@@H]6C)O5)O3)[C@H](OC)[C@H]4C)O[C@](O)([C@@H](C)C(=O)O)[C@@H](C)[C@@H]2OC)O[C@@H]1C (stereo partly drawn)	none
CCCc1cc(C2CCCN2C(=O)c2cc(-c3ccccc3)on2)no1 (stereo not drawn)	none
O=C(Cn1c(=O)n(Cc2ccco2)c(=O)c2ccc(C(=O)NC3CCCC3)cc21)NCc1ccco1	USP17 block 55
O=C(Nc1ccc2cn[nH]c2c1)c1cc(-c2ccco2)on1	none
CCNC(=O)c1nc(Cn2c(C(F)F)nc3ccccc32)no1	none
CCCNS(=O)(=O)c1c(C)sc(C)c1-c1cc(C(F)(F)F)on1	none
Cc1nc(N2CCCCC2)ncc1-c1cc(=O)[nH]c(N2CCN(c3ccccc3)CC2)n1	none
CC(C)[C@@H](NC(=O)C1CCC(CNC(=O)Cn2c(=O)[nH]c3ccccc3c2=O)CC1)C(=O)O (stereo partly drawn)	none
CNc1nc2c(c(=O)n1-c1ccccc1)CCN(C(=O)c1ccc3ccccc3c1)C2	USP30 inh 42.7
O=C(Nc1nc2c(s1)CN(C(=O)c1cnn(-c3ccccc3)n1)CC2)C1CCCO1 (stereo not drawn)	none
O=C(NCc1cccnc1)c1cnn2c(C(F)(F)F)cc(-c3ccccc3)nc12	USP30 inh 64
COc1ccccc1C1(c2nnc(CC3CCCCC3)o2)CCOCC1	none
COc1ccc(S(=O)(=O)Nc2cccc3c2ccc2cccn23)cc1	none
CC(=O)c1ccc(NC(=O)c2ccc(N3CCCCS3(=O)=O)cc2Cl)cc1	USP17 block 52
O=C(Nc1ccc(Cl)c(Cl)c1)c1cccc(N2CCCCS2(=O)=O)c1	USP28 block 34
Cc1cccc(C(=O)NCc2noc(-c3ccccc3)n2)c1	none
NC(=O)c1cc2ccccc2nc1C1CCN(C(=O)Cc2ccccc2F)CC1	none
O=S(=O)(c1cccc(F)c1)N1CCc2nc3ccccc3n2CC1	USP17 block 91
CC(=O)c1cccc(NC(=O)c2ccc(OC3CSC3)cc2)c1	none
O=C(Nc1ccc(Br)cc1F)c1cc(S(=O)(=O)NCCc2ccccc2)ccc1F	USP30 inh 36.0
